# From PubChem BioAssay (NCI)
# Where “and” joins values, the source holds several entries; their conditions need not be identical. Identical values can stand only once. The panel holds about 83,000 compounds, 20% with a hit somewhere; the sample as a whole holds those more often.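 Each cell line was grown in a 96-well plate and treated with one concentration of compound for 48 hours. Values below 10 were considered active.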 A number with no mark means an inactive call. Calls of active or inactive are those of the source.
# Legend:
# Test in all cases: NCI-60 one-dose screen, 48 h (100 = growth as untreated, 0 = no growth, -100 = all killed)
# [1] = system: SR leukemia
# [2] = system: RPMI-8226 leukemia
# [3] = system: OVCAR-5 ovarian
# [4] = system: OVCAR-4 ovarian
# [5] = system: SK-OV-3 ovarian
# [6] = system: IGROV1 ovarian
# [7] = system: OVCAR-3 ovarian
# [8] = system: NCI/ADR-RES ovarian
# [9] = system: OVCAR-8 ovarian
# [10] = system: HS 578T breast
smiles,measurement,setting,value
CC(=O)/C=C/c1ccc(OCc2ccc(Cl)cc2)cc1,growth,[1]; 10 µM,98%
same,growth,[1]; 100 µM,30%
same,growth,[2]; 10 µM,87.9%
same,growth,[2]; 100 µM,24.2%
same,growth,[3]; 10 µM,109%
same,growth,[3]; 100 µM,75%
same,growth,[4]; 10 µM,101%
same,growth,[4]; 100 µM,43.4%
same,growth,[5]; 10 µM,110%
same,growth,[5]; 100 µM,38.8%
same,growth,[6]; 10 µM,106%
same,growth,[6]; 100 µM,61.4%
same,growth,[7]; 10 µM,102%
same,growth,[7]; 100 µM,50.7%
same,growth,[8]; 10 µM,96.5%
same,growth,[8]; 100 µM,18%
CC(=O)c1c(C)nc2ccccc2c1/C=C/c1cccc(C)c1,growth,[1]; 10 µM unless noted,23.3%
same,growth,[2]; 10 µM unless noted,56%
same,growth,[9]; 10 µM unless noted,69.4%
same,growth,[3]; 10 µM unless noted,83.6%
same,growth,[4]; 10 µM unless noted,67.2%
same,growth,[5]; 10 µM unless noted,69.7%
same,growth,[6]; 10 µM unless noted,48.1%
same,growth,[7]; 10 µM unless noted,45.5%
same,growth,[10]; 10 µM unless noted,62.5%
same,growth,[8]; 10 µM unless noted,29.8%
COc1ccc(-c2csc(NC(=O)CN3CCN(CCO)CC3)n2)cc1NS(=O)(=O)c1cccc2c(N(C)C)cccc12,growth,[1]; 10 µM unless noted,-6.12% (active)
same,growth,[2]; 10 µM unless noted,36%
same,growth,[9]; 10 µM unless noted,84.1%
same,growth,[3]; 10 µM unless noted,97%
same,growth,[4]; 10 µM unless noted,68.2%
same,growth,[5]; 10 µM unless noted,90.7%
same,growth,[6]; 10 µM unless noted,77.3%
same,growth,[7]; 10 µM unless noted,79.5%
same,growth,[10]; 10 µM unless noted,65.7%
same,growth,[8]; 10 µM unless noted,93.3%
N=c1c2c(-c3ccccc3)c(-c3ccccc3)oc2ncn1NC(=O)c1cccnc1,growth,[1]; 10 µM unless noted,77.7%
same,growth,[2]; 10 µM unless noted,97.5%
same,growth,[9]; 10 µM unless noted,97.7%
same,growth,[3]; 10 µM unless noted,109%
same,growth,[4]; 10 µM unless noted,101%
same,growth,[5]; 10 µM unless noted,99.2%
same,growth,[6]; 10 µM unless noted,95.7%
same,growth,[7]; 10 µM unless noted,111%
same,growth,[10]; 10 µM unless noted,103%
same,growth,[8]; 10 µM unless noted,107%
COc1ccc(-c2nnc3n(C)c(=O)c4ccccc4n23)cc1O,growth,[1]; 10 µM unless noted,21.4%
same,growth,[2]; 10 µM unless noted,15.9%
same,growth,[9]; 10 µM unless noted,25.2%
same,growth,[3]; 10 µM unless noted,66%
same,growth,[4]; 10 µM unless noted,53.6%
same,growth,[5]; 10 µM unless noted,14.9%
same,growth,[6]; 10 µM unless noted,55.7%
same,growth,[7]; 10 µM unless noted,0.325% (active)
same,growth,[10]; 10 µM unless noted,29.5%
same,growth,[8]; 10 µM unless noted,15.5%
Brc1ccc(/C=C(/C2=NCCN2)n2ccc3ccccc32)cc1,growth,[1]; 10 µM unless noted,30.4%
same,growth,[2]; 10 µM unless noted,86.1%
same,growth,[9]; 10 µM unless noted,72.3%
same,growth,[3]; 10 µM unless noted,72.9%
same,growth,[4]; 10 µM unless noted,67.7%
same,growth,[5]; 10 µM unless noted,82%
same,growth,[6]; 10 µM unless noted,60.7%
same,growth,[7]; 10 µM unless noted,77.6%
same,growth,[10]; 10 µM unless noted,78.2%
same,growth,[8]; 10 µM unless noted,65.9%
COc1ccc(/C=N/C2=C(C#N)C(c3ccccc3)c3c(ccc4ccccc34)O2)cc1 (stereo unspecified),growth,[1]; 10 µM unless noted,17.5%
same,growth,[2]; 10 µM unless noted,-2.96% (active)
same,growth,[9]; 10 µM unless noted,37.6%
same,growth,[3]; 10 µM unless noted,48.8%
same,growth,[4]; 10 µM unless noted,52.3%
same,growth,[5]; 10 µM unless noted,45.3%
same,growth,[6]; 10 µM unless noted,23.5%
same,growth,[7]; 10 µM unless noted,-11% (active)
same,growth,[10]; 10 µM unless noted,17.5%
same,growth,[8]; 10 µM unless noted,10.3%
CCOC(=O)C1=C(C)N=C2SC=C(c3ccc(F)cc3)N2[C@H]1c1cn(-c2ccccc2)nc1-c1ccc(Cl)cc1,growth,[1]; 10 µM unless noted,88%
same,growth,[2]; 10 µM unless noted,88.4%
same,growth,[9]; 10 µM unless noted,92%
same,growth,[3]; 10 µM unless noted,91.9%
same,growth,[4]; 10 µM unless noted,102%
same,growth,[5]; 10 µM unless noted,87.8%
same,growth,[6]; 10 µM unless noted,96.7%
same,growth,[7]; 10 µM unless noted,114%
same,growth,[10]; 10 µM unless noted,101%
same,growth,[8]; 10 µM unless noted,105%
O=C(Cc1ccc(F)cc1)c1ccccc1,growth,[1]; 10 µM unless noted,100%
same,growth,[2]; 10 µM unless noted,95.9%
same,growth,[9]; 10 µM unless noted,104%
same,growth,[3]; 10 µM unless noted,122%
same,growth,[4]; 10 µM unless noted,109%
same,growth,[5]; 10 µM unless noted,108%
same,growth,[6]; 10 µM unless noted,107%
same,growth,[7]; 10 µM unless noted,129%
same,growth,[10]; 10 µM unless noted,94%
same,growth,[8]; 10 µM unless noted,108%
CC(=O)Nc1c(I)c(NC(C)=O)c(I)c(C(=O)O)c1I,growth,[1]; 10 µM unless noted,86.7% and 80.5%
same,growth,[2]; 10 µM unless noted,106% and 112%
same,growth,[9]; 10 µM unless noted,101% and 96.3%
same,growth,[3]; 10 µM unless noted,102% and 108%
same,growth,[4]; 10 µM unless noted,90.4%
same,growth,[5]; 10 µM unless noted,105% and 110%
same,growth,[6]; 10 µM unless noted,108%
same,growth,[7]; 10 µM unless noted,111% and 116%
same,growth,[10]; 10 µM unless noted,105% and 171%
same,growth,[8]; 10 µM unless noted,106% and 109%
COc1ccc(C(=O)/C=C/c2ccc(OCc3cccc(C(F)(F)F)c3)c(OC)c2)cc1OC,growth,[1]; 10 µM,36.8%
same,growth,[1]; 100 µM,5.42% (active)
same,growth,[2]; 10 µM,29.7%
same,growth,[2]; 100 µM,-0.397% (active)
same,growth,[9]; 10 µM,67.1%
same,growth,[9]; 100 µM,4.75% (active)
same,growth,[3]; 10 µM,109%
same,growth,[3]; 100 µM,51.5%
same,growth,[4]; 10 µM,74.9%
same,growth,[4]; 100 µM,20.3%
same,growth,[5]; 10 µM,88.7%
same,growth,[5]; 100 µM,20%
same,growth,[6]; 10 µM,93.6%
same,growth,[6]; 100 µM,5.18% (active)
same,growth,[7]; 10 µM,79.8%
same,growth,[7]; 100 µM,-10.3% (active)
same,growth,[10]; 10 µM,98.2%
same,growth,[10]; 100 µM,11.6%
same,growth,[8]; 10 µM,71.4%
same,growth,[8]; 100 µM,-6.47% (active)
COc1ccc(NC(=O)Nc2ccccc2CNc2nc(Nc3ccc(OCCN4CCCC4)cc3)ncc2Cl)cc1,growth,[1]; 10 µM unless noted,11.6%
same,growth,[2]; 10 µM unless noted,-18.5% (active)
same,growth,[9]; 10 µM unless noted,-18.2% (active)
same,growth,[3]; 10 µM unless noted,21.1%
same,growth,[4]; 10 µM unless noted,-74.3% (active)
same,growth,[5]; 10 µM unless noted,58.5%
same,growth,[6]; 10 µM unless noted,24.3%
same,growth,[7]; 10 µM unless noted,-83.8% (active)
same,growth,[10]; 10 µM unless noted,-67.7% (active)
same,growth,[8]; 10 µM unless noted,6.48% (active)
